# Test results reported in the supplement of paper PMC10981050.
# Several values for one entry are separate records, joined by “and”; a condition that tells them apart may be missing. Equal entries are not always repeated. Structures can show the parent of a compound that is named as a salt.
# How the values were obtained:
# Experiment in all cases: cell viability relative to vehicle control; higher = less cytotoxic
# Details in all cases: 10 µM
# [1] = system: K562
# Procedure, shortened: (§1)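 Mutant clones made by CRISPR editing and their isogenic wild-type counterparts, from four leukaemia lines, were exposed to a single 10 µM dose of each library compound for 48 h. The supernatant was then removed and CellTiter-Glo luminescence was read. Viability was reported as percent of the on-plate vehicle control.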
# [2] = system: MARIMO
# Procedure, shortened: as §1
# [3] = system: MOLM14
# Procedure, shortened: as §1
# [4] = system: OCI-AML2
# Procedure, shortened: as §1
Structure (SMILES),cell viability ([1]; SRSF2 genotype: SRSF2 P95H/wt),cell viability ([1]; SRSF2 genotype: SRSF2 wt/wt),cell viability ([2]; SRSF2 genotype: SRSF2 P95H/wt),cell viability ([2]; SRSF2 genotype: SRSF2 wt/wt),cell viability ([3]; SRSF2 genotype: SRSF2 P95H/wt),cell viability ([3]; SRSF2 genotype: SRSF2 wt/wt),cell viability ([4]; SRSF2 genotype: P95H/wt),cell viability ([4]; SRSF2 genotype: wt/wt)
O=C(O)CCNc1cc(N2CCc3ccccc3CC2)nc(-c2ccccn2)n1,108% and 104%,99.5%,102%,107%,108%,107%,106%,111%
CC(=O)NC(Cc1ccc(O)cc1)C(=O)NC(CCCN=C(N)N)C(=O)NC(Cc1ccccc1)C(N)=O (stereo not drawn),87.2% and 83.5%,85.6%,84.2%,88.4%,87.3%,85.4%,87.9%,87.5%
CN1CCC[C@H]1c1cccnc1 [nicotine ditartrate],101% and 97.3%,97.6%,105%,117%,99.1%,101%,95.6%,106%
COc1ccc(C2=N[C@@H](c3ccc(Cl)cc3)[C@@H](c3ccc(Cl)cc3)N2C(=O)N2CCNC(=O)C2)c(OC(C)C)c1 [Nutlin-3],91.4% and 99.4%,89.2%,87.4%,93.3%,0.14%,1.06%,9.37%,32.1%
Nc1ccc(-c2ccc3ncc4ccc(=O)n(-c5cccc(C(F)(F)F)c5)c4c3c2)cn1 [Torin 2],13.4% and 21.3%,16.9%,16.5%,20.9%,1.07%,2.53%,1.62%,7.04%
NC(=O)[C@@H]1CCCN1C(=O)[C@H](Cc1c[nH]cn1)NC(=O)[C@@H]1CCC(=O)N1 [Protirelin],99.8% and 93.1%,104%,99.2%,108%,101%,100%,102%,100%
O=C1C=C2C=C[C@@H](O)[C@H](O)[C@H]2O1 [Griffonilide],101%,96.4%,98.7%,104%,99.3%,97.2%,103%,100%
COc1cc(C(=O)OCCCCNC(=N)N)cc(OC)c1O [Leonurine Hydrochloride],95.9% and 95.7%,101%,98.8%,95.4%,98%,102%,101%,98.6%
CN1CC[C@H](c2c(O)cc(O)c3c(=O)cc(-c4ccccc4Cl)oc23)[C@H](O)C1 [Flavopiridol (Alvocidib)],6.41% and 17.6%,8.24%,10.4%,4.67%,3.1%,0.32%,4.93%,15.2%
CS(=O)(=O)c1ccc(-c2cnc(NCc3ccco3)n3cnnc23)cc1,99.9% and 93.9%,97.2%,103%,99.5%,100%,98.5%,101%,110%
O=C(COc1ccc(C(=O)c2ccccc2)cc1)NC1CCN(Cc2ccccc2)CC1 [Adiporon],72.4% and 78.1%,73.9%,57.4%,53.5%,65.2%,77.2%,40.5%,47.3%
CC1CCN(CC[C@H]2CCCN2S(=O)(=O)c2cccc(O)c2)CC1,101%,95%,97.8%,106%,96.5%,103%,92.9%,98.7%
COc1cc(NC(=O)c2ccccn2)ccc1Cl,85.2% and 86.2%,94.1%,87.1%,92.4%,99%,95.3%,88.4%,80%
C/C=C(/C)C(=O)O[C@H]1Cc2cc3ccc(=O)oc3cc2OC1(C)C [Decursinol angelate],83.2% and 91.7%,81.8%,75%,82.4%,83.1%,89.4%,71.1%,77.8%
"N[C@@H](Cc1cc(I)c(O)c(I)c1)C(=O)O [3,5-Diiodotyrosine Dihydrate]",94.2% and 94.5%,97.4%,97%,102%,96.6%,99.9%,100%,102%
C[C@@H](O)[C@H]1C(=O)N2C(C(=O)OCOC(=O)C(C)(C)C)=C(SC3CN(C4=NCCS4)C3)[C@H](C)[C@H]12 [Tebipenem pivoxil (L-084)],99.2% and 99.3%,90%,90.5%,84.3%,88.7%,95.2%,103%,97.2%
CCCCC(CC)COC(=O)C(C#N)=C(c1ccccc1)c1ccccc1 (stereo not drawn) [Octocrylene],94.2% and 88.6%,97.5%,95.1%,107%,95.1%,98.5%,98.4%,99.9%
CC(C)Oc1ccc(C(=O)N[C@H](CNC(=O)CN(C)C)Cc2ccc(-c3cn4cccc([C@H](C)O)c4n3)cc2)cc1Cl,20.3% and 30.1%,36.2%,34.6%,26.3%,9.14%,1.72%,12.4%,14.5%
CCCCCCCCCCCCCCCCCC[N+](C)(C)C [Trimethyloctadecylammonium bromide],13.1% and 20%,48.1%,12.1%,16.6%,0.73%,0.49%,0.97%,2.46%
O=C(/C=C/N1C[C@H]2C[C@@H]1CN2c1ccccn1)c1ccccc1O,93.1% and 98%,97.1%,95.5%,96.5%,102%,99.2%,104%,105%
O=C(NS(=O)(=O)c1ccc(Br)s1)c1ccc(Cl)cc1Cl,92.9% and 102%,103%,97%,98.4%,61.8%,83.3%,73.9%,87.6%

Structure (SMILES),cell viability ([1]; SRSF2 genotype: SRSF2 P95H/wt),cell viability ([1]; SRSF2 genotype: SRSF2 wt/wt),cell viability ([2]; SRSF2 genotype: SRSF2 P95H/wt),cell viability ([2]; SRSF2 genotype: SRSF2 wt/wt),cell viability ([3]; SRSF2 genotype: SRSF2 P95H/wt),cell viability ([3]; SRSF2 genotype: SRSF2 wt/wt),cell viability ([4]; SRSF2 genotype: P95H/wt),cell viability ([4]; SRSF2 genotype: wt/wt)
Cc1cc(C(N)=O)ccc1-n1c(CCC(=O)O)ccc1-c1ccc(-n2ccnc2)cc1,101% and 109%,108%,105%,98%,105%,108%,109%,124%
Cc1ccc(-c2nn(C(C)(C)C)c3ncnc(N)c23)cc1,64.5% and 82.4%,63.5%,99.2%,102%,58.6%,85.9%,82%,78.6%
Nc1c(CC(=O)O)cccc1C(=O)c1ccccc1 [Amfenac Sodium (monohydrate)],103% and 98.3%,93.7%,94.7%,101%,91.5%,95.9%,88.5%,99.8%
O=c1ccoc2cc(O)ccc12 [7-Hydroxy-4-chromone],102% and 95.6%,93.5%,99.1%,104%,98.9%,104%,97.1%,96.3%
Nc1ncn([C@@H]2O[C@H](CO)[C@@H](O)[C@H]2O)c(=O)n1 [Azacitidine (Vidaza)],47.4% and 45.7%,52.2%,45.5%,52.8%,45.7%,40.3%,35.8%,34.3%
CC(=O)OCC1=C[C@@H]2OC(=O)C3=CO[C@@H](O[C@@H]4O[C@H](CO)[C@@H](O)[C@H](O)[C@H]4O)[C@H]1[C@@H]32 [Asperulosid],83.4% and 85.5%,85.5%,85.2%,94.3%,85%,88%,88.5%,113%
O=C(O)CSc1cc(NS(=O)(=O)c2ccc(Br)cc2)c2ccccc2c1O,86.4% and 79.9%,94.8%,95.5%,94.5%,73.9%,89.3%,97.9%,107%
O=C(O)c1cc(/N=N/c2ccc(O)c(C(=O)O)c2)ccc1O [Olsalazine Sodium],86.9% and 86%,81.6%,88.2%,92.2%,85.2%,88.4%,94.1%,90.1%
N=c1ccn2c(n1)O[C@H]1[C@H](O)[C@@H](CO)O[C@H]12 [Cyclocytidine HCl],92.8% and 103%,101%,27.8%,29%,11.3%,2.48%,9.61%,9.31%
Nc1ccc2ncnc(NCCc3ccc(Oc4ccccc4)cc3)c2c1,68.5% and 56.3%,67.6%,62.7%,58.3%,69.8%,63.6%,52.3%,51.5%
Cc1cn([C@H]2C[C@H](N=[N+]=[N-])[C@@H](CO)O2)c(=O)[nH]c1=O [Zidovudine (Retrovir)],96.5% and 101%,101%,102%,113%,95.5%,105%,101%,105%
Oc1ccc(/C=C/c2cc(O)cc(O)c2)cc1 [Resveratrol],83.1% and 92.7%,91.6%,70.1%,79.6%,73.4%,80%,67.2%,72.8%
C#C[C@]1(O)CC[C@H]2[C@@H]3CCc4cc(O)ccc4[C@H]3CC[C@@]21C [Ethinyl Estradiol],71.9% and 69.8%,65%,70.1%,70%,82.4%,98.8%,79.3%,79.7%
CC(C)(C)NCC(O)c1ccc(O)c(CO)c1 (stereo not drawn) [Salbutamol],104% and 102%,110%,108%,107%,99.4%,106%,101%,97.1%
C[C@@H](CN1CC(=O)NC(=O)C1)N1CC(=O)NC(=O)C1 [Dexrazoxane Hydrochloride],99.3% and 102%,97.5%,92.4%,96.4%,70.5%,78%,75.2%,76.2%
CN1CCN(CCCN2c3ccccc3Sc3ccc(C(F)(F)F)cc32)CC1 [Trifluoperazine 2HCl],25.7% and 36.9%,46.2%,52.5%,50.8%,45.9%,58.7%,47.6%,46.7%
OC(c1ccccc1)(c1ccccc1)C12CC[N+](CCOCc3ccccc3)(CC1)CC2 [Umeclidinium bromide],81.8% and 94.9%,89.5%,76.2%,90.9%,86.5%,81.6%,75.6%,85.1%
O=c1cc[nH]c(=S)[nH]1 [2-Thiouracil],101% and 103%,100%,98.6%,109%,106%,106%,107%,104%
CN1CCN(c2ccc(C(=O)Nc3n[nH]c4ccc(Cc5cc(F)cc(F)c5)cc34)c(NC3CCOCC3)c2)CC1 [Entrectinib (RXDX-101)],0.53% and 0.51%,0.41%,0.56%,2.11%,0.29%,0.28%,0.22%,0.35%
COc1ccccc1OCCN [Carvedilol EP IMpurity E],112% and 110%,113%,98%,102%,103%,107%,119%,117%
